# From the supplement of paper PMC12024424
# Structures can show the parent of a compound that is named as a salt.
# Test system: Staphylococcus aureus Sa2 (MRSA, cystic fibrosis isolate)
# Assay: growth reduction vs untreated control (OD550); higher = stronger antibacterial activity
# Conditions: 0.1 mM; 24 h
# Description: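 Single-dose screen of the MedChem Express Drug Repurposing Library (0.1 mM, 1% DMSO) against planktonic MRSA S. aureus Sa2 (CF isolate) in TSB in 96-well plates, 37 °C aerobic, 24 h. Assays were run in triplicate and repeated twice.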
row,Compound,growth reduction [%]
1,C#C[C@]1(O)CC[C@H]2[C@@H]3CCc4cc(O)ccc4[C@H]3CC[C@@]21C [Ethynyl Estradiol],99.9
2,C1CCC(C(CC2CCCCN2)C2CCCCC2)CC1 (stereo not drawn) [Perhexiline maleate],100
3,Oc1ccc2c(c1)CC[C@H](c1ccccc1)[C@@H]2c1ccc(OCCN2CCCC2)cc1 [Lasofoxifene (Tartrate)],98.2
4,CC1(C)CC[C@]2(NC(=O)C(C)(F)F)CC[C@]3(C)[C@H](C(=O)C=C4[C@@]5(C)C=C(C#N)C(=O)C(C)(C)[C@@H]5CC[C@]43C)[C@@H]2C1 [Omaveloxolone],100
5,COc1cc([C@H]2C(C#N)=C(N)Oc3c2ccc(N)c3N)cc(Br)c1OC [Crolibulin],98.1
6,O=C1[C@H](CC[C@H](O)c2ccc(F)cc2)[C@@H](c2ccc(O)cc2)N1c1ccc(F)cc1 [Ezetimibe],91.7
7,O=C(O)Cc1ccc(Cc2cc(-c3cccc(Cl)c3)nc(C(F)(F)F)c2)cc1,100
8,CC(=O)O[C@]1(C(C)=O)CC[C@H]2[C@@H]3C=C(C)C4=CC(=O)CC[C@]4(C)[C@H]3CC[C@@]21C [Megestrol acetate],100
9,OCCN1CCN(CC/C=C2/c3ccccc3Sc3ccc(Cl)cc32)CC1 [Zuclopenthixol],100
10,CC/C(=C(\c1ccccc1)c1ccc(OCCN(C)C)cc1)c1ccccc1 [Tamoxifen (Citrate)],100
11,COc1cc([C@@H]2c3cc4c(cc3[C@@H](O[C@@H]3O[C@@H]5CO[C@@H](c6cccs6)O[C@H]5[C@H](O)[C@H]3O)[C@H]3COC(=O)[C@H]23)OCO4)cc(OC)c1O [Teniposide],100
12,Cc1cc(CC(C)CC(C)(C)C)n(O)c(=O)c1 (stereo not drawn) [Piroctone olamine],100
13,COc1cc(C)c2c(Oc3cccc(C(F)(F)F)c3)c(OC)cc(NC(C)CCCN)c2n1 (stereo not drawn) [Tafenoquine (Succinate)],100
14,COc1cc2c(cc1Cc1cccc(Cl)c1F)c(=O)c(C(=O)O)cn2[C@H](CO)C(C)C [Elvitegravir],100
15,N[C@@H]1CC[C@@H](c2ccc(Cl)c(Cl)c2)c2ccccc21 [Dasotraline (hydrochloride)],100
16,C1=N/C2=N/c3ccc(OCCN4CCCC4)c(c3)COC/C=C/COCc3cccc(c3)C(=C1)N2 [Pacritinib],100
17,C=CC(=O)Nc1cc(Nc2nccc(-c3cn(C)c4ccccc34)n2)c(OC)cc1N(C)CCN(C)C [Osimertinib (dimesylate)],100
18,CN1CCCC(CC2c3ccccc3Sc3ccccc32)C1 (stereo not drawn) [Metixene hydrochloride hydrate],100
19,OCc1cc([C@@H](O)CNCCCCCCOCCOCc2c(Cl)cccc2Cl)ccc1O [Vilanterol],99.9

row,Compound,growth reduction [%]
1,CCN1CCN(c2ccc(Nc3cc(N(C)C(=O)Nc4c(Cl)c(OC)cc(OC)c4Cl)ncn3)cc2)CC1 [Infigratinib],100
2,CC(C)(C)C(=O)Oc1ccc(S(=O)(=O)Nc2ccccc2C(=O)NCC(=O)O)cc1 [Sivelestat (sodium)],92.9
3,CC(OC(=O)c1ccc(Cc2c(O)c3ccccc3oc2=O)cc1)(C(F)(F)F)C(F)(F)F [Tecarfarin],100
4,CCC[C@H](Oc1cc(C)c(-n2cc(C(F)(F)F)cn2)c(C)c1)c1ccc(C(=O)NCCC(=O)O)cc1,100
5,CC[C@H]1[C@@H](O)[C@@H]2[C@H](CC[C@]3(C)[C@@H]([C@H](C)CCC(=O)O)CC[C@@H]23)[C@@]2(C)CC[C@@H](O)C[C@@H]12 [Obeticholic acid],94.4
6,CC(C)(C)c1cc(-c2cc(-c3ccc(C(=O)O)cc3)ccc2OCCO)ccc1N1CCCC1 [Trifarotene],100
7,CC1=C(C)C(=O)C(CCCCCCCCCC[P+](c2ccccc2)(c2ccccc2)c2ccccc2)=CC1=O [Visomitin],100
8,CN1C(=O)[C@@H](NC(=O)c2n[nH]c(Cc3ccccc3)n2)COc2ccccc21,90.3
9,CC1(C)CCC(C)(C)c2cc(NC(=O)c3ccc(C(=O)O)cc3)ccc21 [Tamibarotene],95.5
10,CNCCC(Oc1ccc(C(F)(F)F)cc1)c1ccccc1 (stereo not drawn) [Fluoxetine (hydrochloride)],100
11,C#C[C@]1(O)CC[C@H]2[C@@H]3CCc4cc(OC)ccc4[C@H]3CC[C@@]21C [Mestranol],92.6
12,O=C(NC[C@H]1CN(c2ccc(N3CCOCC3=O)cc2)C(=O)O1)c1ccc(Cl)s1 [Rivaroxaban],100
13,C[C@@H]1CCc2ncc(F)cc2[C@H]2CCCN2c2ccn3ncc(c3n2)C(=O)N1 [Selitrectinib],96.9
14,Cc1cc(SCc2sc(-c3ccc(C(F)(F)F)cc3)nc2C)ccc1OCC(=O)O,100
15,CCOC(=O)C1=C(C)NC(C)=C(C(=O)OC)C1c1cccc(Cl)c1Cl (stereo not drawn) [Felodipine],100
16,O=C(OCC(O)CO)c1ccccc1Nc1ccnc2cc(Cl)ccc12 (stereo not drawn) [Glafenine],100
17,CC(C)(C)CC(C)(C)c1ccc(OCCOCC[N+](C)(C)Cc2ccccc2)cc1 [Benzethonium chloride],100
18,NC(=O)N1CCC(CC(=O)N2CCC([C@H]3c4ncc(Br)cc4CCc4cc(Cl)cc(Br)c43)CC2)CC1 [Lonafarnib],94.3
19,CC(C)c1c(C(=O)Nc2ccccc2)c(-c2ccccc2)c(-c2ccc(F)cc2)n1CC[C@@H](O)C[C@@H](O)CC(=O)O [Atorvastatin (hemicalcium salt)],99.7
